# Experimental data as given in PubChem BioAssay (NCATS).
# Results filed as inconclusive are left out. A call without a number means that no potency is given here. Activity calls are given as the source filed them. Calls come from the whole dose curve; as a rule, active = well fitted curve in the direction sought with a large enough effect; inconclusive = small, poorly fitted or top-dose-only effect, or another doubt; inactive = no such curve, though single readings can be large; an effect the other way counts as inactive or inconclusive.
# Tests used:
# ICS = assay: qHTS profiling for inhibitors of Plasmodium falciparum proliferation (AID 504749); note: nearly all actives have a fitted effect of over 60% in size; note: potency is the fitted concentration of half-maximal effect; settings: P. falciparum in erythrocytes, SYBR Green DNA, 72 h; series mostly up to 28.7 µM
# Method in brief: (§1)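 Quantitative HTS: compounds pinned into medium, infected erythrocytes added (0.3% parasitemia, 2.5% hematocrit), 72 h culture at 37 C under 5% CO2. Saponin/Triton lysis with SYBR Green I, overnight RT, then fluorescence read.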
# W2 = assay: as above; settings: P. falciparum in erythrocytes, SYBR Green DNA, 72 h; series mostly up to 28.7 µM
# Method in brief: as §1
# [1] = S16 Schwann cell PMP22 intronic element firefly luciferase assay (AID 624032); note: nearly all actives have a fitted effect of over 30% in size; note: potency is the fitted concentration of half-maximal effect
# Method in brief: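 Rat S16 Schwann cells stably carrying a PMP22 intronic element-driven Fluc reporter were seeded overnight, then exposed to compounds for 24 h at 37 °C. Luminescence was normalized to PTC124 (positive control) and DMSO (0% activity).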
# GB4 = assay: qHTS profiling for inhibitors of Plasmodium falciparum proliferation (AID 504749); note: nearly all actives have a fitted effect of over 60% in size; note: potency is the fitted concentration of half-maximal effect; settings: P. falciparum in erythrocytes, SYBR Green DNA, 72 h; series mostly up to 28.7 µM
# Method in brief: as §1
# PC26 = assay: as above; settings: P. falciparum in erythrocytes, SYBR Green DNA, 72 h; series mostly up to 28.7 µM
# Method in brief: as §1
# P93_24 = assay: as above; settings: P. falciparum in erythrocytes, SYBR Green DNA, 72 h; series mostly up to 28.7 µM
# Method in brief: as §1
# [2] = biological target: Cytochrome P450 3A4 (Homo sapiens) (UniProt P08684); assay: qHTS Assay for Inhibitors and Substrates of Cytochrome P450 3A4 (AID 884); note: nearly all actives have a fitted effect of over 50% in size
# Sequence of Cytochrome P450 3A4 (Homo sapiens) (P08684 whole entry, looked up): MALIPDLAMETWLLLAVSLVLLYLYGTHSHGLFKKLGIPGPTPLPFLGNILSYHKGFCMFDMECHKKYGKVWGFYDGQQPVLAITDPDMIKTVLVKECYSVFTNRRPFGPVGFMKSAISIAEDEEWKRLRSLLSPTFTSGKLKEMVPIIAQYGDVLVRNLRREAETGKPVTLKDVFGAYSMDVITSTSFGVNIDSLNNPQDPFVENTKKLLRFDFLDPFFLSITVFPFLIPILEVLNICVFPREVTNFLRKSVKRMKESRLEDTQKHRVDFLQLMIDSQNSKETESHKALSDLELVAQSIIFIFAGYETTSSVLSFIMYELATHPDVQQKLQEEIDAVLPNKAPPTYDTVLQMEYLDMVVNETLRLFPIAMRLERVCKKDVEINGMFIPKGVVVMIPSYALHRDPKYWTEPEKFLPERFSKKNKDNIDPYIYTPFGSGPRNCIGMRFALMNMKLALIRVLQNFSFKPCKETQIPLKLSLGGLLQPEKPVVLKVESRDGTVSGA
# Method in brief: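 Luminescent readout of luciferin produced by CYP3A4 (20 nM) dealkylation of Luciferin-PPXE, 25 uM (its KM). NADPH-driven reaction ran 60 min at RT after 10 min compound preincubation; data scaled to 57 uM ketoconazole as 100% inhibition.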
# [3] = Confirmation and Secondary Assay for Modulators of Hemoglobin Beta Chain Splicing at IVS2 705 locus (AID 930);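 note: HeLa cells stably expressing the EGFP-705 splicing reporter; GFP fluorescence per well restored by corrected splicing of the IVS2-705 intron in EGFP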
# Method in brief: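 Assay measures total GFP intensity per well in HeLa EGFP-705 cells after 2 days with compound; mis-splicing normally truncates EGFP, so fluorescence indicates corrected splicing.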
# [4] = qHTS for Inhibitors of Plasmodium falciparum (DD2) proliferation (AID 504314); note: potency is the fitted concentration of half-maximal effect
# Method in brief: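 Normalization used 0.29 uM artemisinin as full inhibition and DMSO as baseline. Parasitized erythrocytes were exposed to compounds for 72 h (37C, 5% CO2), then lysed with saponin/Triton buffer containing SYBR Green I.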
# [5] = qHTS for Inhibitors of Plasmodium falciparum (GB4) proliferation (AID 504315); note: nearly all actives have a fitted effect of over 50% in size; note: potency is the fitted concentration of half-maximal effect
# Method in brief: (§2)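 Parasite growth measured as SYBR Green DNA fluorescence (ex 485, em 535 nm) after overnight lysis following 72 h culture at 37 °C, 0.3% parasitemia, 2.5% hematocrit. Values normalized against DMSO and 0.29 uM artemisinin controls, with plate-stack correction.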
# [6] = qHTS for Inhibitors of Plasmodium falciparum (7G8) proliferation (AID 504316); note: potency is the fitted concentration of half-maximal effect; nearly all actives have a fitted effect of over 65% in size
# Method in brief: as §2
compound,measurement,setting,value
CC1=C[C@@H](O)CC(C)(C)[C@@H]1/C=C/C(C)=C/C=C/C(C)=C/C=C/C=C(C)/C=C/C=C(C)/C=C/C1=C(C)C[C@H](O)CC1(C)C,Potency,ICS,5.01 µM (active)
same,Potency,W2,6.75 µM (active)
C=C1/C(=C\C=C2/CCC[C@]3(C)[C@@H]([C@H](C)/C=C/[C@@H](O)C4CC4)CC[C@@H]23)C[C@@H](O)C[C@@H]1O,Potency,[1],10.2 µM (active)
same,Potency,GB4,inactive
same,Potency,PC26,inactive
CC1(C)O[C@@H]2C[C@H]3[C@@H]4CCC5=CC(=O)C=C[C@]5(C)[C@H]4C(O)C[C@]3(C)[C@]2(C(=O)CO)O1 (some centres undefined),Potency,[1],inactive
same,Potency,PC26,inactive
CCC(C)C(N)C(=O)O (centres undefined),Potency,[1],inactive
same,Potency,P93_24,inactive
same,Potency,PC26,inactive
C=C1CC[C@H](O)C/C1=C/C=C1\CCC[C@]2(C)[C@@H]([C@H](C)CCCC(C)(C)O)CC[C@@H]12,Potency,ICS,7.94 µM (active)
O=C(O)C[CH2][Ge](=[O])[O][Ge](=[O])[CH2]CC(=O)O,Potency,GB4,inactive
same,Potency,ICS,inactive
same,Potency,P93_24,inactive
same,Potency,PC26,inactive
same,Potency,W2,inactive
CC1CCC(O)C/C1=C\C=C1/CCCC2(C)C1CCC2C(C)/C=C/C(C)C(C)C (centres undefined),Potency,[1],inactive
same,Potency,ICS,11.2 µM (active)
CC(C)CCCC(C)C1CC(=O)C2=C3CCC4CC(O)CCC4(C)C3CCC21C (centres undefined),Potency,GB4,inactive
same,Potency,P93_24,inactive
same,Potency,PC26,inactive
same,Potency,W2,7.57 µM (active)
CNC1CCc2cc(OC)c(OC)c(OC)c2-c2ccc(OC)c(=O)cc21 (centres undefined),Potency,GB4,inactive
same,Potency,PC26,inactive
Cc1cc(O)c2c(c1)OC1(C)CCC3C(C)(C)CCCC34COC2C14 (centres undefined),Potency,[1],28.7 µM (active)
same,Potency,GB4,15.1 µM (active)
same,Potency,ICS,6.31 µM (active)
same,Potency,W2,8.49 µM (active)
CC1=C(c2ccc(NN=C(C#N)C#N)cc2)NNC(=O)C1,Potency,[1],inactive
same,Potency,ICS,inactive
same,Potency,P93_24,inactive
same,Potency,PC26,inactive
same,Potency,W2,inactive
CC1OC(OC2C(O)CC(OC3C(O)CC(OC4CCC5(C)C(CCC6C5CCC5(C)C(C7=CC(=O)OC7)CCC65O)C4)OC3C)OC2C)CC(O)C1O (centres undefined),Potency,P93_24,inactive
C/C(=C(/CCOC(=O)C(C)C)SS/C(CCOC(=O)C(C)C)=C(\C)N(C=O)Cc1cnc(C)nc1N)N(C=O)Cc1cnc(C)nc1N,Potency,ICS,inactive
same,Potency,P93_24,inactive
same,Potency,PC26,inactive
same,Potency,W2,inactive
CCC1OC(=O)C[C@H](O)C(C)[C@@H](O[C@@H]2OC(C)C(O)C(N(C)C)C2O)C(CCN2CC(C)CC(C)C2)CC(C)C(=O)/C=C/C(C)=C\[C@@H]1COC1OC(C)C(O)C(OC)C1OC (some centres undefined),Potency,[2],inactive
same,Potency,[3],inactive
same,Potency,GB4,7.57 µM (active)
same,Potency,ICS,10 µM (active)
same,Potency,W2,1.07 µM (active)
C#C[C@]1(O)CC[C@H]2[C@H]3[C@H](CC[C@@]21C)C1=C(CC(=O)CC1)C[C@@H]3C,Potency,GB4,inactive
same,Potency,P93_24,inactive
same,Potency,PC26,inactive
CC[C@H]1OC(=O)[C@H](C)C(=O)[C@H](C)[C@@H](OC2O[C@H](C)C[C@H](N(C)C)[C@@H]2O)[C@@](C)(OC)C[C@@H](C)C(=O)[C@@H](C)C2N(CCCCn3cnc(-c4cccnc4)c3)C(=O)O[C@@]21C (some centres undefined),Potency,ICS,10 µM (active)
same,Potency,PC26,inactive
C[C@]12CCC(=O)C=C1[C@@H]1C[C@H]1[C@H]1[C@@H]3[C@@H]4C[C@H]4[C@@]4(CCC(=O)O4)[C@@]3(C)CC[C@@H]12,Potency,GB4,inactive
same,Potency,P93_24,inactive
same,Potency,PC26,inactive
COC(=O)C1=C(C(=O)OC)[C@@H]2Nc3ccccc3[C@@]23C[C@@H](C(=O)OC)N(S(=O)(=O)c2ccc(Br)cc2)C3=N1,Potency,[4],inactive
same,Potency,[5],1.9 µM (active)
CCCCc1nc2c(c3c1C[C@H](C)OC3)CN(C(=O)N[C@H](C(=O)OC)C(C)C)CC2,Potency,[4],inactive
same,Potency,[5],inactive
same,Potency,[6],1.35 µM (active)
Cc1ccc(S(=O)(=O)N2CCc3nc(COc4ccccc4)c4c(c3C2)CO[C@@H](C)C4)cc1,Potency,[4],inactive
COC(=O)C1[C@@H](OC)C(OC(=O)COc2ccc(OC)cc2)C[C@@H]2CN3CCc4c([nH]c5cc(OC)ccc45)[C@H]3C[C@H]12 (some centres undefined),Potency,ICS,5.01 µM (active)
same,Potency,P93_24,10 µM (active)
same,Potency,W2,8.49 µM (active)
O=C(NC(CO)C(O)c1ccc([N+](=O)[O-])cc1)C(Cl)Cl (centres undefined),Potency,[3],inactive
same,Potency,[1],inactive
same,Potency,PC26,inactive
O=C(O)c1ccccc1-c1c2ccc(=O)cc-2oc2cc(O)ccc12,Potency,[1],inactive
CC1=C(/C=C/C(C)=C\C=C\C(C)=C\C=C\C=C(C)\C=C\C=C(C)\C=C\C2=C(C)C[C@@H](O)CC2(C)C)C(C)(C)C[C@H](O)C1,Potency,GB4,13.5 µM (active)
same,Potency,ICS,1.12 µM (active)
same,Potency,P93_24,12.6 µM (active)
same,Potency,W2,8.49 µM (active)
C[C@@H]1CC2[C@@H]3C[C@H](F)C4=CC(=O)C(Cl)=C[C@]4(C)[C@@]3(F)[C@H](O)C[C@]2(C)[C@@]1(O)C(=O)CO (some centres undefined),Potency,[1],inactive
CC#CCN1c2ccccc2[C@]23C[C@@H](C(=O)OC)N(S(=O)(=O)CCCC)C2=NC(C(=O)OC)=C(C(=O)OC)[C@H]13,Potency,[4],inactive
CC#CCN1c2ccccc2[C@]23C[C@@H](C(=O)OC)N(S(=O)(=O)c4ccc(C)cc4)C2=NC(C(=O)OC)=C(C(=O)OC)[C@H]13,Potency,[4],inactive
same,Potency,[5],1.69 µM (active)
CCN(CC)CCOCCOC(=O)C(CC)(CC)c1ccccc1 (tested in a mixture with another compound),Potency,[1],inactive
same,Potency,GB4,8.49 µM (active)
same,Potency,W2,0.849 µM (active)
Nc1ccccc1C(=O)C=Cc1ccccc1,Potency,[4],inactive
same,Potency,[5],inactive
C=C1CC[C@H](O)C/C1=C/C=C1\CCC[C@]2(C)[C@@H]([C@H](C)CC[C@@H](O)C(C)(C)O)CC[C@@H]12,Potency,ICS,10 µM (active)
same,Potency,PC26,15.1 µM (active)
same,Potency,W2,12 µM (active)
C[C@@H]1CC[C@H]2C(=O)N(Cc3ccc(Cl)cc3)C[C@H](O)CN2[C@@H]1c1ccc(Br)cc1,Potency,[4],1.69 µM (active)
COC(=O)C1=C(C(=O)OC)[C@@H]2N(C)c3ccccc3[C@@]23C[C@@H](C(=O)OC)N(S(=O)(=O)c2ccc([N+](=O)[O-])cc2)C3=N1,Potency,[4],inactive
same,Potency,[5],1.69 µM (active)
COCCN1C(=O)N[C@@H](c2ccco2)C(C(=O)OC)=C1C,Potency,[4],inactive
same,Potency,[5],inactive
CCC1OC(=O)C[C@@H](O)[C@H](C)[C@@H](OC2OC(C)CC(N(C)C)C2O)[C@@H](CC=O)C[C@@H](C)C(=O)/C=C/[C@]2(C)OC2C1C (some centres undefined),Potency,ICS,4.47 µM (active)
same,Potency,P93_24,1.12 µM (active)
same,Potency,W2,1.2 µM (active)
COC(=O)C1=C(C(=O)OC)[C@@H]2Nc3ccccc3[C@@]23C[C@@H](C(=O)OC)N(S(=O)(=O)c2ccc4c(c2)OCCN4C)C3=N1,Potency,[4],inactive
same,Potency,[5],1.69 µM (active)
same,Potency,[6],1.51 µM (active)
C=C1N[C@]2(C(=O)COC(C)=O)[C@@H](C[C@H]3[C@@H]4CCC5=CC(=O)C=C[C@]5(C)[C@H]4[C@@H](O)C[C@@]32C)O1,Potency,[1],inactive
same,Potency,GB4,inactive
same,Potency,W2,15.1 µM (active)
